Assay results: ChEMBL document CHEMBL1961873, “Compounds: GSK PKIS; Assays: Nanosyn kinase panel” (2012)

Columns and labels:
[1] = molecular target: T1, Aurora kinase A (Homo sapiens) (UniProt O14965); conditions: at 1 µM;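 also: values are mean percent inhibition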
T1 sequence (whole entry): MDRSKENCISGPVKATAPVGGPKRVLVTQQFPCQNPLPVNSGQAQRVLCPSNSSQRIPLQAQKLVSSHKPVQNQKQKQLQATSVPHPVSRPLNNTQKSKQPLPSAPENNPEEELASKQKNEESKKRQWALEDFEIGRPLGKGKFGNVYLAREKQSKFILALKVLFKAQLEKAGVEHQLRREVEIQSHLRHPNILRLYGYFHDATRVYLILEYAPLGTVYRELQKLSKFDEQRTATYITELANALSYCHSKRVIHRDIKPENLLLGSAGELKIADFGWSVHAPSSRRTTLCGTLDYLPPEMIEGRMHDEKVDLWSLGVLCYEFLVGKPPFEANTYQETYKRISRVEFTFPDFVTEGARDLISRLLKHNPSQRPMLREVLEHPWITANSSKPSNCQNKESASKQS

[2] = molecular target: Aurora kinase B (Homo sapiens) (UniProt Q96GD4); conditions: at 0.1 µM
Sequence of Aurora kinase B (Homo sapiens) (Q96GD4 whole entry): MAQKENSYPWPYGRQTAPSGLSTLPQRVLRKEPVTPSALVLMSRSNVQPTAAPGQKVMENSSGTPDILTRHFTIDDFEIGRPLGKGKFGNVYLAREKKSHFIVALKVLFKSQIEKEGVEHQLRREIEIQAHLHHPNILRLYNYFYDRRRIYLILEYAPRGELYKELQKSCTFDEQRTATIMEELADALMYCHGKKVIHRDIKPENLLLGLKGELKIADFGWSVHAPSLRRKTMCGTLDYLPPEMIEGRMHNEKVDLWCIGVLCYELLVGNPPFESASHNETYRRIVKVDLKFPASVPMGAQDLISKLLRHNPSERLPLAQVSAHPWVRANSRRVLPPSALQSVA

[3] = molecular target: Aurora kinase B (Homo sapiens) (UniProt Q96GD4); conditions: at 1 µM
[4] = molecular target: T2, Aurora kinase C (Homo sapiens) (UniProt Q9UQB9); conditions: at 0.1 µM
T2 sequence (whole entry): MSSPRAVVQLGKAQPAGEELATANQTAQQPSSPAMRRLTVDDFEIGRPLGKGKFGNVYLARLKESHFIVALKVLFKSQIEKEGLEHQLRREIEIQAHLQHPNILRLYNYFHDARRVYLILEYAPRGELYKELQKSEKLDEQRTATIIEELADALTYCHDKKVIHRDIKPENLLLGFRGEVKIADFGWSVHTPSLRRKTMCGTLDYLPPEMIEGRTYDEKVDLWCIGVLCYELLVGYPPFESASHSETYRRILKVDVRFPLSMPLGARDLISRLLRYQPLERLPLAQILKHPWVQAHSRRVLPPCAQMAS

[5] = molecular target: T2, Aurora kinase C (Homo sapiens); conditions: at 1 µM
[6] = molecular target: Serine/threonine-protein kinase 10 (Homo sapiens) (UniProt O94804); conditions: at 0.1 µM
Sequence of Serine/threonine-protein kinase 10 (Homo sapiens) (O94804 whole entry, looked up): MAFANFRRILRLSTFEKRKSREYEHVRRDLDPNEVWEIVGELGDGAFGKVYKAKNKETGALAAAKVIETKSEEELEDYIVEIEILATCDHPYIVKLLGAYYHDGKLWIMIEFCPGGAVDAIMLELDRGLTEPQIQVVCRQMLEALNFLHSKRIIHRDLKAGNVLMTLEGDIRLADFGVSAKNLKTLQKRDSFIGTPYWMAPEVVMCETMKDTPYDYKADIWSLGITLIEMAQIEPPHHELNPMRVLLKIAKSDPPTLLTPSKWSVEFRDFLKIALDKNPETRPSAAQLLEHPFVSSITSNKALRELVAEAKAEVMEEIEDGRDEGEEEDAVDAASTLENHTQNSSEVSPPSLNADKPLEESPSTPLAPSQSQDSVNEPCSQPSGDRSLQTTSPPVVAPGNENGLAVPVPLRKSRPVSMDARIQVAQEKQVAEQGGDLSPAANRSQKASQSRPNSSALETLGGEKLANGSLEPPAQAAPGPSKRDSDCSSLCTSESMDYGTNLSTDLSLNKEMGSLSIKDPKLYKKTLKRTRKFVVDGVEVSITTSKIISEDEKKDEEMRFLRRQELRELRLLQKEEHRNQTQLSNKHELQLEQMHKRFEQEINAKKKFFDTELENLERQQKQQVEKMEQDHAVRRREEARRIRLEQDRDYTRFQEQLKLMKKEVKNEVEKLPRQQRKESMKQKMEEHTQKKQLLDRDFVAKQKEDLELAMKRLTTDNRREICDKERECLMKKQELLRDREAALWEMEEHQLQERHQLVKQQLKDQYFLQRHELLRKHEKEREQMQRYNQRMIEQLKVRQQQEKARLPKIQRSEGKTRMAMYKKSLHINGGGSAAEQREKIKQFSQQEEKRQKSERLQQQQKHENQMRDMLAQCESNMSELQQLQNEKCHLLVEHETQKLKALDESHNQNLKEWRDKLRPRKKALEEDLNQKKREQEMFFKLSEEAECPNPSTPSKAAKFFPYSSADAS

[7] = molecular target: Serine/threonine-protein kinase 10 (Homo sapiens) (UniProt O94804); conditions: at 1 µM
[8] = molecular target: T3, Mitogen-activated protein kinase kinase kinase kinase 2 (Homo sapiens) (UniProt Q12851); conditions: at 0.1 µM
T3 sequence (whole entry): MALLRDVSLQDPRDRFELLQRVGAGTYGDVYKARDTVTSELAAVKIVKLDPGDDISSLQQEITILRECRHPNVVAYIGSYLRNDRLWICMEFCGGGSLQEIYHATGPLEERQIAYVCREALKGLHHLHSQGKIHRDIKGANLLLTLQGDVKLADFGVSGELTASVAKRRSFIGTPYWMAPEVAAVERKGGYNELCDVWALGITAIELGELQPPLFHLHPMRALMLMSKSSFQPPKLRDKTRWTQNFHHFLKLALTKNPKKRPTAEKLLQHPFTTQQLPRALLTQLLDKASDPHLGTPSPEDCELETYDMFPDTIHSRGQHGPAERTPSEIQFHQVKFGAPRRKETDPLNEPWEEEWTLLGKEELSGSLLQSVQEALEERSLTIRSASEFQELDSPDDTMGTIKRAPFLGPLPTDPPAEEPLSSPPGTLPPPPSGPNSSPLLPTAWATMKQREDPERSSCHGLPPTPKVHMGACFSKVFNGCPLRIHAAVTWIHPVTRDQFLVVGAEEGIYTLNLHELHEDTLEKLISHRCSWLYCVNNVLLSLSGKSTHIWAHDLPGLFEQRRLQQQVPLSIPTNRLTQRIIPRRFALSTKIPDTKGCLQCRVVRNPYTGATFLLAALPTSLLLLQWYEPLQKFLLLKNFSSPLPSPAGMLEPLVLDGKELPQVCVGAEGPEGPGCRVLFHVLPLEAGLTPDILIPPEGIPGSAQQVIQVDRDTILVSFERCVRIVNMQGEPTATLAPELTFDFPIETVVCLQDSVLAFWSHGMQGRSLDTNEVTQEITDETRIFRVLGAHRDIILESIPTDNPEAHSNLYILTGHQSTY

[9] = molecular target: T3, Mitogen-activated protein kinase kinase kinase kinase 2 (Homo sapiens); conditions: at 1 µM
[10] = molecular target: Mitogen-activated protein kinase kinase kinase kinase 4 (Homo sapiens) (UniProt O95819); conditions: at 0.1 µM
Sequence of Mitogen-activated protein kinase kinase kinase kinase 4 (Homo sapiens) (O95819 2-1239 limits assumed): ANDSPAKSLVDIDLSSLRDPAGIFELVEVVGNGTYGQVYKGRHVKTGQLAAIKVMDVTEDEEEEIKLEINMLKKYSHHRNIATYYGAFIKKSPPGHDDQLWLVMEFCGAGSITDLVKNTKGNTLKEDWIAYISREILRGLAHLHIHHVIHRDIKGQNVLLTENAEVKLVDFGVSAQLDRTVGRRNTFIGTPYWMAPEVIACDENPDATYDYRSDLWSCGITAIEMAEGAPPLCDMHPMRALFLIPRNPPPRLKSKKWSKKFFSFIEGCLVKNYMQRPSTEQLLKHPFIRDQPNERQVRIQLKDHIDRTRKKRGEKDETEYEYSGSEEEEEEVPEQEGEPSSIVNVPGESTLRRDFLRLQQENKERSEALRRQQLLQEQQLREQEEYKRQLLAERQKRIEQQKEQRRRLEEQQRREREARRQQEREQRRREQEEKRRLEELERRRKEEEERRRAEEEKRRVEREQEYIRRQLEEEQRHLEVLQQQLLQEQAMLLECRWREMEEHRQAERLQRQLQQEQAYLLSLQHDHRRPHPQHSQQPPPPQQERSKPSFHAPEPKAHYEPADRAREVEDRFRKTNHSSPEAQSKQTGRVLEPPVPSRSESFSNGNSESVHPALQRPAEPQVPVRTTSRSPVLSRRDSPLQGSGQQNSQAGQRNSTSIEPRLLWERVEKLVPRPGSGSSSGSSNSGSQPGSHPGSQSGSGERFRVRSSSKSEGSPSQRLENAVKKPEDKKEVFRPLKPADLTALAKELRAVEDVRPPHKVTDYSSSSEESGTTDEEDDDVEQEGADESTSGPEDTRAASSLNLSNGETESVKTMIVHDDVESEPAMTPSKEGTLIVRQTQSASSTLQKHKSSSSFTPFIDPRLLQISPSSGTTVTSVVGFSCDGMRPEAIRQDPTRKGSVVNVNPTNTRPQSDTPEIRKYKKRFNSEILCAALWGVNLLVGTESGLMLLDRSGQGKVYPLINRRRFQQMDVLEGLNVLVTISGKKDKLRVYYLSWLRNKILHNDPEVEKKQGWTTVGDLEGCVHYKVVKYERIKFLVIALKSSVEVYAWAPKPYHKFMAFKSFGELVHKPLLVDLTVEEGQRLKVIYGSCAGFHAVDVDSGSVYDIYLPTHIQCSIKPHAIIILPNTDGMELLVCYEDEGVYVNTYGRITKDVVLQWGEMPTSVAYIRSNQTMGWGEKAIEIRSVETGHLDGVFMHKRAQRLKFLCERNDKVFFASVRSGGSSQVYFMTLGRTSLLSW

Structure (SMILES)	inhibition [1] [%]	inhibition [2] [%]	inhibition [3] [%]	inhibition [4] [%]	inhibition [5] [%]	inhibition [6] [%]	inhibition [7] [%]	inhibition [8] [%]	inhibition [9] [%]	inhibition [10] [%]
Fc1ccc(-c2nn3ccccc3c2-c2ccncc2)cc1	8.81	-1.03	4.77	0.61	2.01	2.07	1.79	2.33	7.42	5.52
c1cc(-c2cnn3nc(N4CCOCC4)ccc23)nc(NC2CC2)n1	22	7.41	46.8	7.39	75.5	5.74	12.1	-0.22	5.78	6.38
COc1cc2c(cc1Nc1nc(Nc3ccsc3C(N)=O)c3cc[nH]c3n1)N(C(=O)CN(C)C)CCC2(C)C	13.2	6.17	11.7	4.7	13.7	6.3	17.3	4.1	22.6	12.1
Fc1ccc(-c2nn3ncccc3c2-c2ccnc(Nc3ccc4c(c3)OCCO4)n2)cc1	33.7	4.26	12.2	1.04	22.9	10.8	41.8	1.14	12.1	20.1
CCn1c(-c2nonc2N)nc2cnc(Oc3cccc(NC(=O)c4ccc(N(C)C)cc4)c3)cc21	79.2	3.58	18.1	1.17	43.7	2.62	5.59	-0.28	3.56	3.32
CCNC(=O)O[C@H]1CN[C@H](C#Cc2cc3ncnc(Nc4ccc(OCc5cccc(F)c5)c(Cl)c4)c3s2)C1	9.61	0.34	8.23	1.85	12	3.53	9.99	0.18	2.21	4.18
CCOc1ccc2c(-c3ccnc(Nc4cccc(C(F)(F)F)c4)n3)cnn2n1	7.68	6.17	9.87	2.6	12.5	4.81	12.9	0.42	6.12	0.65
NS(=O)(=O)c1ccc(N/N=C2\C(=O)Nc3ccc4ncccc4c32)cc1	91.8	20	67.9	15.8	91.9	4.44	13.1	11.7	49.8	44.4
COc1ccc(-c2cc(-c3c[nH]nc3-c3ccccn3)ccn2)cc1	5.58	4.41	5.71	2.12	-1.66	5.75	8.57	1.74	2.15	35.5
